According to PubChem BioAssay AID2016 (NMMLSC, 2009):
About 1,700 (0.52%) of roughly 330,000 compounds were called active.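 How the source made its calls: active means GFP response versus DMSO above a set limit, roughly screen mean plus 3 SD (cut at about 180% in these data); inconclusive means fewer than 70 cells counted for a yeast strain; inactive means the rest.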 The list comes from a sample in which actives are over-represented; it also holds similar structures and randomly drawn compounds.

Assay: TOR pathway GLN3 branch reporter MEP2-GFP changes – S. cerevisiae, multiplex flow cytometry, MLPCN library, primary screen (AID 2016);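 further: median GFP fluorescence of the barcode-gated MEP2-GFP cells per well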
Settings: S. cerevisiae MEP2-GFP strain, 3 h, at 10 µM, hits give high values, 100% = DMSO control level

Row | SMILES | GFP response vs DMSO
1 | CCN(CC)Cc1csc2ccc(Br)cc12 | 200% (active)
2 | CC(NC(=S)NC1CCCCC1)C(c1ccccc1)N1CCOCC1 (stereo unspecified) | 99.2% (inactive)
3 | O=C(NCc1ccccc1Cl)C1CCN(S(=O)(=O)c2cccc3nonc23)CC1 | 287% [may fluoresce violet] (active)
4 | Cc1ccc2sc(N(CCN(C)C)C(=O)/C=C/c3cccs3)nc2c1C | 253% [may fluoresce violet] (active)
5 | CCOC(=O)N1CCN(S(=O)(=O)c2ccc(Br)cc2)CC1 | 576% [may fluoresce violet] (active)
6 | CCn1c(C)nc2c1C(=O)c1ccccc1C2=O | 93.7% (inactive)
7 | Cc1noc(C)c1-c1nc(CSc2ccc(Cl)cc2)no1 | 105% (inactive)
8 | Cc1ccc(N2C(=O)C3N=NN(CC(=O)N4N=C(c5cccc6ccccc56)CC4c4ccccc4)C3C2=O)cc1 (stereo unspecified) | 102% (inactive)
9 | O=C(CN1CCCC1)N1CCN(c2ccccc2)CC1 | 91.7% (inactive)
10 | CCCCNC(=O)C1(O)c2ccccc2NC(=O)N1c1ccc(Cl)cc1 (stereo unspecified) | 108% (inactive)
11 | Cc1ccc(C(=O)N2CC(=O)Nc3ccccc32)o1 | 101% (inactive)
12 | COc1ccccc1C(=O)NCC(=O)OCC(=O)Nc1nnc(-c2ccccc2)o1 | 99.7% (inactive)
13 | O=C(NC1Cc2ccccc2C1)c1cc(COc2cccc(C(F)(F)F)c2)on1 | 104% (inactive)
14 | CCn1ncc(Br)c1C(=O)Nc1cc(C)ccc1F | 233% [may fluoresce violet] (active)
15 | Cc1ccc(N(C(=O)CNC(=O)c2ccco2)C(C(=O)NC2CCCC2)c2ccncc2)cc1 (stereo unspecified) | 359% [may fluoresce violet] (active)
16 | COc1ccc(Cn2c(C)c(C)c(C#N)c2NC(=O)Nc2ccc(F)cc2)cc1 | 99.5% (inactive)
17 | Clc1ccc(CN2CCCCCC2)cc1Cl | 111% (inactive)
18 | COc1ccc2sc(-c3ccc(N(C)C)cc3)c(-c3ccc4cc[nH]c4c3)c2c1 | 105% (inactive)
19 | CCOc1cc(N2CCOCC2)c(OCC)cc1NC(=O)c1ccc(C)s1 | 94.6% (inactive)
20 | Cc1cccc(C)c1NC(=O)c1ccc(CN2CCc3ccccc3C2)cc1 | 101% (inactive)
21 | CCSc1sc(CC)cc1C=O | 210% [may fluoresce violet] (active)
22 | Cc1nc2ccccc2c(=O)n1NC(=O)c1ccccc1 | 99.1% (inactive)
23 | Cc1cc(=O)oc2cc(OCC3CC(c4ccccc4Cl)=NO3)ccc12 (stereo unspecified) | 100% (inactive)

Row | SMILES | GFP response vs DMSO
24 | CC(=O)Nc1ccc(NC(=O)COC(=O)C2CCC(C(C)(C)C)CC2)cc1 (stereo unspecified) | 103% (inactive)
25 | O=C(CC12CC3CC(CC(C3)C1)C2)Nc1ccc2c(c1)COC2=O | 99.2% (inactive)
26 | CC(=O)Nc1ccc(NC(=O)CS(=O)(=O)c2cn(CC(=O)N3CCCCC3)c3ccccc23)cc1 | 95.1% (inactive)
27 | CCSC1=NCCN1C(=O)c1ccc(S(=O)(=O)N(CC)CC)cc1 | 106% (inactive)
28 | COc1ccc(C)cc1NC(=O)CN1c2cccc3cccc(c23)S1(=O)=O | 101% (inactive)
29 | CCOCCn1c(C(C)C)nc2ccccc21 | 94.3% (inactive)
30 | Brc1ccc(C2CC(c3ccccc3)=Nc3ccccc3N2)cc1 (stereo unspecified) | 101% (inactive)
31 | O=C(NCC(=O)N1CCN(c2ccccc2F)CC1)c1cccs1 | 111% (inactive)
32 | CCOc1ccc(CCNC(=O)C(CC)n2nc(C)n3c(cc4sccc43)c2=O)cc1OCC (stereo unspecified) | 105% (inactive)
33 | O=C(NCC1CCCO1)/C(=C\c1ccco1)NC(=O)c1ccccc1 (stereo unspecified) | 102% (inactive)
34 | CCC(=O)Nc1ccc(C(=O)N2CCN(C(=O)c3ccco3)CC2)cc1 | 104% (inactive)
35 | C#CCOCCOCCOCCNc1nc(N2CCN(C(=O)C(Cc3ccc(O)cc3)n3cc(C(N)CC(C)C)nn3)CC2)nc(N2CCN(C(=O)C(Cc3ccc(O)cc3)n3cc(C(N)C(C)CC)nn3)CC2)n1 (stereo unspecified) | 93.7% (inactive)
36 | Cc1ccc(F)c(NC(=O)CCOc2ccccc2C)c1 | 96.5% (inactive)
37 | O=C1/C(=C\Nc2ccccc2)CCN1c1ncccn1 | 127% (inactive)
38 | NC(=O)COC(=O)c1ccc2c(c1)C(=O)N(Cc1ccco1)C2=O | 103% (inactive)
39 | COCCNC(=O)C(c1ccc(C)cc1)N(C(=O)CCC(=O)Nc1ccccn1)c1cccc(C)c1 (stereo unspecified) | 107% (inactive)
40 | COC(=O)CCSc1cc([N+](=O)[O-])cc2c1c(C1OCCS1)nn2-c1ccccc1 (stereo unspecified) | 107% (inactive)
41 | COc1cc(CO)c(C2(CO)CCCC2)cc1OC | 101% (inactive)
42 | Cc1ccc(-c2csc(N(Cc3ccco3)C(=O)c3cccs3)n2)cc1 | 109% (inactive)
43 | O=C(NCCc1ccccc1)C(=O)NCC1OCCN1S(=O)(=O)c1cccs1 (stereo unspecified) | 108% (inactive)
44 | CCn1c(/C=C/c2ccc([N+](=O)[O-])o2)nc2ccccc2c1=O | 304% (active)
45 | CCOC(=O)Cc1csc(NC(=O)CN(C)S(=O)(=O)c2ccc3c(c2)CCC(=O)N3)n1 | 96% (inactive)
46 | CCOc1cc(N2CCOCC2)c(OCC)cc1NC(=O)COc1cccc2cccnc12 | 295% [may fluoresce violet] (active)
